Where “and” joins values, the source holds several entries; their conditions need not be identical. Equal entries are not always repeated. The whole screen tested about 75,000 compounds, of which about 5,700 (7.6%) were called active. A call without a number means that no potency is given here. Another 7% or so got no clear call; they are omitted. The sample as a whole holds a higher share of actives than the screen did. Unmarked numbers belong to inactive results. Calls come from the whole dose curve; as a rule, active = well fitted inhibition curve with a large enough effect; inconclusive = small, poorly fitted or top-dose-only effect; inactive = no such curve, though single readings can be large or run the other way.
Potency is the fitted concentration of half-maximal effect.

This experiment deals with 3-hydroxyacyl-CoA dehydrogenase type-2 (Homo sapiens) (UniProt Q99714). The experiment in a line: qHTS Assay for Inhibitors of HSD17B4, hydroxysteroid (17-beta) dehydrogenase 4.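 Note: the protocol describes HADH2 (HSD17B10) and not the HSD17B4 of the title; nearly all actives have a fitted effect of over 70% in size.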 The conditions noted are these: recombinant HSD17B10, NADH fluorescence kinetic; series mostly up to 57.1 µM. In outline:
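Activity followed as NADH fluorescence increase (ex 360, em 450 nm) every 30 seconds for 4 min, using final 90 uM beta-hydroxybutyryl CoA and 1 mM NAD+. Recombinant His-tagged enzyme, 20 nM, pH 9.0 Tris buffer, 15 min compound preincubation.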
(In qHTS, concentration-response curves come from the screen itself.)
With `Cc1ccc(C(=O)OCC(=O)NCc2ccc3c(c2)OCO3)s1`, the Potency result is “inactive”.

In the case of `COc1ccc(N)c(C)c1`, the Potency result was “inactive”.

In the case of `Cc1cc(C)cc(N)c1`, the Potency entry is “inactive”.

Regarding `COC(=O)CC1C(C)(C)C(OC(C)=O)C2CC3=C4CC(=O)OC(c5ccoc5)[C@]4(C)CCC3[C@@]1(C)C2=O` (stereo partly specified), the Potency entry was “inactive”.

As to `c1ccc2cc(OCCN3CCCC3)ccc2c1`, the Potency entry was “inactive”.

In the case of `Cc1nn2c3ccccc3nc2n(C)c1=O`, the Potency entry is “inactive”.

As to `Cc1ccn2cc(C(=O)NC3CCN(Cc4ccccc4)CC3)nc2c1`, the Potency is 31.6 µM (active).

As for `O=C1c2ccccc2C(=O)N1CCc1nn[nH]n1`, the Potency result is “inactive”.

Take `CCCS(=O)(=O)N1CCC(C(=O)NCCc2ccc(OC)c(OC)c2)CC1`: the Potency entry is “inactive”.

For `CC1(C)C(=O)C2(CCCCC2)C(=O)OC1c1cccs1` (stereo unspecified), the Potency entry was “inactive”.

As for `Cc1noc(C)c1S(=O)(=O)N(CC(=O)NCc1ccc(Cl)cc1)c1ccc2c(c1)OCO2`, the Potency entry was “inactive”.

With `CCOc1nc(-c2ccc(OC)cc2)ccc1-c1noc(-c2cc(OC)c(OC)c(OC)c2)n1`, the Potency is 3.16 µM (active).

As for `COc1cc(C(O)c2nc3ccccc3n2C)cc(OC)c1OC` (stereo unspecified), the Potency entry was “inactive”.

Turning to `CCOC(=O)N1CCN(C(=O)C2CC(c3ccc(F)cc3)=NO2)CC1` (stereo unspecified), the Potency result was “inactive”.

In the case of `CN(Cc1ccccc1)c1nc2c(c(=O)[nH]c(=O)n2C)n1CCSc1nc2ccccc2[nH]1`, the Potency entry was “inactive”.

In the case of `O=C(Nc1cccc(NC(=O)N2CCN(c3ccccc3)CC2)c1)N1CCN(c2ccccc2)CC1`, the Potency entry is “inactive”.

On to `COCCn1c(CN2CCC(Cc3ccccc3)CC2)nc2c1c(=O)n(C)c(=O)n2C`, for which the Potency result was “inactive”.

`Fc1ccc2[nH]c3c(N4CCSCC4)ncnc3c2c1`: the Potency was 25.1 µM (active).

`c1ccc(-c2[nH]ncc2-c2nc3ccccc3[nH]2)cc1`: the Potency was 12.6 µM (active).

Regarding `CCCOC(=O)Nc1sc2c(c1C(=O)OCC)CCC2`, the Potency entry was “inactive”.

As to `COc1cc(-c2nn3c(-c4cccc(C)c4)nnc3s2)cc(OC)c1OC`, the Potency result was “inactive”.

As for `C[C@@H](N)[C@@H](C)Cc1ccccc1`, the activity change, negative = inhibition was 4.93% [at 11.4 µM].

For the compound `Cc1ccc(S(=O)(=O)C(C#N)c2nc3ccccc3nc2N2CCCC2)cc1C` (stereo unspecified), the Potency was 31.6 µM (active).

Turning to `CCc1ccc(N(CC)c2ncnc3nc[nH]c23)cc1`, the Potency entry was “inactive”.

As for `O=C(Nc1ccccc1)Nc1ccccc1C(=O)NCc1ccco1`, the Potency entry is “inactive”.

As to `COc1cc2[nH]c(=O)n(CCC(=O)NC3CCN(Cc4ccccc4)CC3)c(=O)c2cc1OC`, the Potency entry is “inactive”.

Turning to `CCC1=C(OC(=O)N(CC)CC)N2C(=O)OC(=NCC3CC3)[C@]2(C)[C@H]2C1=CC[C@H]1C(=O)N(CC(=O)OC)C(=O)[C@H]12`, the Potency result is “inactive”.

For the compound `O=C(c1ccccc1)N1CCN(C(=O)N2CCCCC2)CC1`, the Potency result was “inactive”.

For the compound `Nc1nonc1-c1nc2ccccc2n1CCC(=O)O`, the Potency entry was “inactive”.

As to `O=C(NCc1ccco1)C1CCCN(S(=O)(=O)c2cccc3nonc23)C1` (stereo unspecified), the Potency result is “inactive”.

As to `CCCC[C@@H]1C[C@H]1C(NC(=O)c1ccc(-c2ccccc2)cc1)c1ccc(-c2ccccc2)cc1` (stereo partly specified), the Potency result was “inactive”.

With `CC(C)CN1CCc2nc(-c3ccccc3)c3c(c2C1)COC(C)C3` (stereo unspecified), the activity change, negative = inhibition was -2.26% [at 11.4 µM].

As for `CSc1nnc2c(n1)OC(c1cn(C)c3ccccc13)N(C(C)=O)c1ccccc1-2` (stereo unspecified), the Potency entry is “inactive”.

Regarding `O=C(CN1CCOCC1)N1CCCc2c1c(=O)oc1ccc(OCc3ccccc3)cc21`, the Potency was 31.6 µM (active).

Take `C=CCn1c(COc2ccccc2)nnc1SCC(=O)NCC(=O)OCC`: the Potency entry is “inactive”.

`CCN1C(=O)CS/C1=N\c1nccs1`: the Potency result is “inactive”.

With `CC1=C2C(=O)OC(c3ccoc3)C2(C)CCC1` (stereo unspecified), the Potency entry is “inactive”.

For `c1ccc(CCc2nc(-c3ccncc3)no2)cc1`, the Potency result was “inactive”.

In the case of `NC(=O)CSC1=Nc2ccccc2C2=NC(CCC(=O)NCc3ccc(F)cc3)C(=O)N12` (stereo unspecified), the Potency is 31.6 µM (active).

On to `COc1ccc(OC)c(C(=O)CSc2nnc(-c3cccs3)o2)c1`, for which the Potency was 31.6 µM (active).

Regarding `O=c1c(-c2ccc(F)cc2)nc2cnc(N3CCNCC3)nc2n1Cc1cccs1`, the Potency entry was “inactive”.

Consider `CC(=O)OCC(=O)[C@@]1(O)CC[C@@H]2[C@H]3CCC4=CC(=O)C=C[C@]4(C)[C@]3(F)[C@@H](O)C[C@@]21C`, for which the Potency entry is “inactive”.

As for `CN(C)CCOC(=O)C(c1ccccc1)C1(O)CCCC1` (stereo unspecified), the Potency entry is “inactive”.

Consider `Cc1c2cn[nH]c(=O)c2c(C)n1Cc1ccc(F)cc1`, for which the Potency entry was “inactive”.

Take `CN(c1nc2ccccc2n2c(-c3ccco3)nnc12)S(=O)(=O)c1ccccc1`: the Potency is 1 µM (active).

With `CCOc1cc2[nH]c(=S)n(CCCN3CCCC3=O)c(=O)c2cc1OCC`, the Potency entry was “inactive”.

Consider `CCN1CCN(Cc2nc3c(c(=O)n(C)c(=O)n3C)n2CC(=O)c2ccccc2)CC1`, for which the Potency is 25.1 µM (active).

As for `CC(C)CO`, the Potency result is “inactive”.

Turning to `COc1ccc(-n2c(SCC(=O)OC(C)C)nnc2-c2ccccn2)cc1`, the Potency result is “inactive”.

Take `Cc1ccc(NC(=O)c2cc(-c3ccc(C)o3)nc3ccccc23)nc1`: the Potency was 31.6 µM (active).

With `O=C(Nc1nnc(CCc2ccccc2)s1)C1CCCO1` (stereo unspecified), the Potency entry is “inactive”.

As for `COc1cc(Cl)cc(C2NC(=O)NC(C)=C2C(=O)NCc2ccccc2)c1O` (stereo unspecified), the Potency entry was “inactive”.

With `CCOC(=O)C1CCN(C(=O)c2oc3ccc(S(=O)(=O)N4CCCCCC4)cc3c2C)CC1`, the Potency entry is “inactive”.

Consider `Cc1c(C(=O)OCC(=O)N(CCC#N)c2ccccc2)oc2c1ccc1ccccc12`, for which the Potency is 31.6 µM (active).

In the case of `Cc1ccccc1CSc1nnc(-c2ccccn2)n1N`, the Potency entry was “inactive”.

For `Cc1cc(C(=O)COC(=O)CCCN2C(=O)c3ccccc3C2=O)c(C)n1C`, the Potency entry was “inactive”.

As to `Cc1c(C(=O)OCc2cc(=O)n3cc(Br)ccc3n2)oc2ccccc12`, the Potency result was “inactive”.

Take `COC(=O)[C@@]1(Cc2ccccc2)[C@H]2c3cc(C(=O)N4CCCC4)n(Cc4ccc(C)o4)c3C[C@H]2CN1C(=O)c1ccccc1`: the Potency entry is “inactive”.

With `COCCn1c(C)cc(C(=O)CSc2ncnc3sc4c(c23)CCC4)c1C`, the Potency result was “inactive”.

For the compound `O=C(c1ccc2c(c1)OCCO2)C1CCN(S(=O)(=O)c2cccc(F)c2)CC1`, the Potency result is “inactive”.

As for `CCOC(=O)N/N=C1/C[C@@H](O)[C@@H](O)[C@@H]2[C@@H]3C(=O)N(CC)C(=O)[C@H]3CC[C@H]12`, the activity change, negative = inhibition is 7.25% [at 11.4 µM].

With `O=C(c1ccco1)N1CCC[C@@]2(CCN(c3ccccc3)C2)C1`, the Potency result was “inactive”.

As to `Cn1c(=O)n(CCc2ccccc2)c(=O)c2c1nc1n2CCCN1c1ccccc1`, the Potency entry was “inactive”.

For `OC(CCl)CCl`, the Potency result is “inactive”.

As for `CCCNC(=O)C1CC(=O)N(c2ccc(OCC(=O)Nc3cccc(C)c3C)cc2)C1` (stereo unspecified), the Potency entry is “inactive”.

Take `CC(=O)Nc1cccc(-c2cnc3ccccc3n2)c1`: the Potency entry is “inactive”.

As for `CCCC(=O)Nc1cc(OCC)c(NC(=O)NC2CCCCC2)cc1OCC`, the Potency result was “inactive”.

For the compound `CCn1c(=N)c(S(=O)(=O)c2ccc(F)cc2)cc2c(=O)n3ccccc3nc21`, the Potency entry was “inactive”.

Consider `COCCn1c(=O)c(-c2cccs2)nc2cnc(N3CCN(C)CC3)nc21`, for which the Potency was 20 µM (active).

Regarding `O=C(CN1CCN(C(=O)c2ccco2)CC1)Nc1ccc(Cl)c(C(F)(F)F)c1`, the Potency entry is “inactive”.

Turning to `O=c1c(CCc2ccccc2)nc2cncnc2n1C1CC1`, the Potency entry was “inactive”.

As to `Cn1c(=O)cc(SCC(=O)N2CCCC2)c2cc(Cl)ccc21`, the Potency entry was “inactive”.

As to `N#Cc1cccc(CSc2nnc(CCCO)n2-c2ccccc2)c1`, the Potency entry is “inactive”.

Turning to `CCCC(Cl)CCCC(Cl)CCC(Cl)CCC(Cl)CCC(Cl)CCCC(Cl)CCC` (stereo unspecified), the Potency result is “inactive”.

With `CCOC(=O)N1CCN(C(=O)CSc2ccc(Cl)cc2)CC1`, the Potency result was “inactive”.

With `C=CCn1c(COc2ccccc2C)nnc1SCC(=O)O`, the Potency result was “inactive”.

For `CCOc1ccc(NC(=O)Nc2cc(C)ccc2OC)cc1`, the Potency result is “inactive”.

For the compound `Cc1cc(N2CCCCC2)nc2ccc(Cc3ccc4nc(N5CCCCC5)cc(C)c4c3)cc12`, the Potency was 3.16 µM (active).

On to `N=c1c2c3c(sc2ncn1CCCN1CCOCC1)CCCCC3`, for which the Potency entry was “inactive”.

For `CCCn1c(=NC(C)=O)c(C(=O)OCC)cc2c(=O)n3ccccc3nc21`, the Potency was 20 µM (active).

Take `CCC(=O)N1CCN=C1SCc1ccc(F)cc1`: the Potency result is “inactive”.

Turning to `Cc1ccc2[nH]c(=O)c(COC(=O)c3ccccn3)cc2c1`, the Potency entry was “inactive”.

For the compound `CC(C)(C)c1ccc(OC2C=CC(C#Cc3ccccc3)OC2CO)cc1` (stereo unspecified), the activity change, negative = inhibition is -6.55% [at 11.4 µM].

As for `O=C(c1ccco1)N1CCN(c2cccc(Cl)c2)CC1`, the Potency result was “inactive”.

Take `CCOc1ccc2nc(NCCNS(=O)(=O)c3ccccc3)c(C#N)cc2c1`: the Potency was 25.1 µM (active).

For `CCOC(=O)c1c(NC(=O)c2ccc(Br)o2)sc2c1CCCC2`, the Potency is 25.1 µM (active).

In the case of `CCOC(=O)N1CCN(C(=O)CNC(=O)Cc2ccc(Cl)cc2)CC1`, the Potency result was “inactive”.

As to `CC(=O)N(Cc1cccs1)C1CCOC(C)(C)C1` (stereo unspecified), the Potency result is “inactive”.

For the compound `CC(=O)OCC(=O)C1CCC2C3CCC4=CC(=O)CC[C@@]4(C)C3CC[C@]12C` (stereo partly specified), the Potency entry is “inactive”.

Turning to `c1ccc(-c2noc(-c3cccs3)n2)nc1`, the Potency entry is “inactive”.

Regarding `O=C(OCCN1CCOCC1)C1(c2ccccc2)CCCCC1`, the Potency entry is “inactive”.

Take `COc1ccc2[nH]cc(CCNc3cc(-c4ccccc4CN(C)C)ncn3)c2c1`: the Potency result is “inactive”.

Consider `CCn1nc(NC(=O)c2ccco2)c2cc3ccc(C)cc3nc21`, for which the Potency was 20 µM (active).

Regarding `C/C=C/C=C/C(=O)O`, the Potency entry was “inactive”.

With `N#Cc1nc(Cc2ccccc2)oc1NCCc1ccccc1`, the Potency result was “inactive”.

`O=C(Nc1cccc(OCC(=O)N2CCOCC2)c1)C1CCCCC1`: the Potency entry was “inactive”.

On to `O=C(NC1CCCCC1)C1CCCN(S(=O)(=O)c2cccs2)C1` (stereo unspecified), for which the Potency result was “inactive”.

For `Cc1ccccc1OCCC(=O)Nc1c(C)n(C)n(-c2ccccc2)c1=O`, the Potency entry was “inactive”.

For the compound `CC(C)c1ccc2c(c1)c(SC(C)(C)C)c(CC(C)(C)C(=O)O)n2Cc1ccc(Cl)cc1`, the Potency was 10 µM (active) and 3.98 µM (active).

Consider `CC1CCCN(C(=O)c2ccc3c(c2)C(=O)N(CCC2=CCCCC2)C3=O)C1` (stereo unspecified), for which the Potency entry was “inactive”.

Regarding `Cc1cc2nc(-c3ccc(NC(=O)c4cccnc4)cc3)oc2cc1C`, the Potency entry was “inactive”.
